# Results: PubChem BioAssay (EPA / NIEHS)
# Activity calls are given as the source filed them. Rule for the calls: active = hit-call score of the fitted dose curve at least 0.9, where 1 is the maximum; inactive = score below 0.9.
# Experiments:
# [1] = ATG_ISRE_CIS: Attagene CIS-FACTORIAL HepG2 Assay for human Interferon Regulatory Factor 1 (IRF1) binding to an Interferon-Stimulated Response Element (ISRE) (AID 2282948); settings: HepG2 ISRE cis-reporter (Attagene), mRNA transcription readout; actives raise or lower the signal
# Method in brief: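 Quantitation relies on labelled RT-PCR fragments separated by capillary electrophoresis. Human HepG2 cells bearing cis-promoter reporter constructs were treated 24 h; DMSO served as baseline for bidirectional fitting.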
# [2] = ATG_M_32_CIS: Attagene CIS-FACTORIAL HepG2 Assay for M32 Transcription Factor (Internal Marker) (AID 2282949); settings: HepG2 Attagene cis-factorial M32 reporter, mRNA; actives raise or lower the signal;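 note: background control marker of the multiplexed CIS panel rather than a real target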
# Method in brief: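 HepG2 cells transiently transfected with multiplexed cis-regulated reporter units, dosed 24 h. Reporter mRNA quantified by RT-PCR, 6-FAM labelling, HpaI digestion and capillary electrophoresis; bidirectional fit vs DMSO.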
# [3] = ATG_M_06_CIS: Attagene CIS-FACTORIAL HepG2 Assay for M06 Transcription Factor (Internal Marker) (AID 2282950); settings: HepG2 Attagene CIS-FACTORIAL M06 internal marker reporter; actives raise or lower the signal
# Method in brief: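 Internal background marker within multiplexed cis-reporter HepG2 system. Cells transiently transfected, dosed 24 h; reporter mRNA measured by RT-PCR, HpaI digestion and capillary electrophoresis. Bidirectional fit relative to DMSO.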
# [4] = biological target: Hypoxia-inducible factor 1-alpha (Homo sapiens) (UniProt Q16665); assay: ATG_HIF1a_CIS: Attagene CIS-FACTORIAL HepG2 Assay for human Hypoxia Inducible Factor 1 (HIF1A) (AID 2282951); settings: HepG2 Attagene cis-factorial HIF1a reporter transcription; actives raise or lower the signal
# Chain of Hypoxia-inducible factor 1-alpha (Homo sapiens) (Q16665 whole entry, looked up): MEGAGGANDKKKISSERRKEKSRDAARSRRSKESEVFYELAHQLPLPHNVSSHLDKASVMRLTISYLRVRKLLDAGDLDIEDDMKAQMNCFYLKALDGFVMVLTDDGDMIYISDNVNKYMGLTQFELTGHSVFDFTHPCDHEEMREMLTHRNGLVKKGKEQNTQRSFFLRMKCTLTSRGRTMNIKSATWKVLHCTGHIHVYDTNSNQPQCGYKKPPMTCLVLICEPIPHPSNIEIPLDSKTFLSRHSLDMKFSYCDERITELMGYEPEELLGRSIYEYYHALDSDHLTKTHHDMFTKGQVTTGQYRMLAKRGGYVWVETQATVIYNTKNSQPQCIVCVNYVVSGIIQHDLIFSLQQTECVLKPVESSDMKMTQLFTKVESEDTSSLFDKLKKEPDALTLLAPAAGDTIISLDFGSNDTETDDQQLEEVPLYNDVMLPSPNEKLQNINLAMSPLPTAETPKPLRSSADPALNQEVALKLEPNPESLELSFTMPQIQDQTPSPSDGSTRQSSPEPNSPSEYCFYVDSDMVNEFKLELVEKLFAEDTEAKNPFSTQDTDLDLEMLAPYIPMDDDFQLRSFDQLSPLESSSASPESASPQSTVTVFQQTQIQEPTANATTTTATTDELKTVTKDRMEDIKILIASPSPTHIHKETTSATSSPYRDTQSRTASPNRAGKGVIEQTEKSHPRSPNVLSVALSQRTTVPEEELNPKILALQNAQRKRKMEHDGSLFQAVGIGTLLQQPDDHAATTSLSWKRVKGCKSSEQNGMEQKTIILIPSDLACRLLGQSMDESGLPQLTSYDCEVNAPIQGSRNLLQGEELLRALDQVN
# Method in brief: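 Endogenous-TF cis reporter readout, human HepG2 cells, 24 h incubation; mRNA detected via RT-PCR and capillary electrophoresis fluorescence; DMSO-normalised bidirectional fitting.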
# [5] = biological target: Hepatocyte nuclear factor 6 (Homo sapiens) (UniProt Q9UBC0); assay: ATG_HNF6_CIS: Attagene CIS-FACTORIAL HepG2 Assay for human Hepatocyte Nuclear Factor 6 (HNF6) (AID 2282952); settings: HepG2 Attagene cis-factorial HNF6 reporter transcription; actives raise or lower the signal
# Chain of Hepatocyte nuclear factor 6 (Homo sapiens) (Q9UBC0 whole entry, looked up, the tested form may be a part): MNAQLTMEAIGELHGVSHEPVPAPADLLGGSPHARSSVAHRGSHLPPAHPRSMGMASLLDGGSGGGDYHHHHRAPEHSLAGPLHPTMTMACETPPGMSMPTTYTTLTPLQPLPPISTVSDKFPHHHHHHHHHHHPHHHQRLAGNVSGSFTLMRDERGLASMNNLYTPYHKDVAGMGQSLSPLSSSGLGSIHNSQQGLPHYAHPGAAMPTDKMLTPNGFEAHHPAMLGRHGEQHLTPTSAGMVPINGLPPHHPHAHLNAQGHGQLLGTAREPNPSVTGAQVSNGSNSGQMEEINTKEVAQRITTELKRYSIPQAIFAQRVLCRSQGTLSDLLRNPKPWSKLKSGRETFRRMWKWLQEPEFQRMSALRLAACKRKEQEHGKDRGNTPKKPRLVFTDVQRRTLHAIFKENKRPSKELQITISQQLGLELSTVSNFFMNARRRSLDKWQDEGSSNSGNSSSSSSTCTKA
# Method in brief: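 HepG2 cells transiently transfected with cis-element-driven multiplexed reporter units measuring endogenous transcription factor activity. After 24 h exposure, reporter mRNA quantified by RT-PCR, FAM-labelled fragments and capillary electrophoresis; bidirectional fitting versus DMSO.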
# [6] = biological target: Heat shock factor protein 1 (Homo sapiens) (UniProt Q00613); assay: ATG_HSE_CIS: Attagene CIS-FACTORIAL HepG2 Assay for human Heat Shock Transcription Factor 1 (HSE) (AID 2282953); settings: HepG2 HSE cis-reporter, Attagene RNA transcription; actives raise or lower the signal
# Chain of Heat shock factor protein 1 (Homo sapiens) (Q00613 whole entry, looked up): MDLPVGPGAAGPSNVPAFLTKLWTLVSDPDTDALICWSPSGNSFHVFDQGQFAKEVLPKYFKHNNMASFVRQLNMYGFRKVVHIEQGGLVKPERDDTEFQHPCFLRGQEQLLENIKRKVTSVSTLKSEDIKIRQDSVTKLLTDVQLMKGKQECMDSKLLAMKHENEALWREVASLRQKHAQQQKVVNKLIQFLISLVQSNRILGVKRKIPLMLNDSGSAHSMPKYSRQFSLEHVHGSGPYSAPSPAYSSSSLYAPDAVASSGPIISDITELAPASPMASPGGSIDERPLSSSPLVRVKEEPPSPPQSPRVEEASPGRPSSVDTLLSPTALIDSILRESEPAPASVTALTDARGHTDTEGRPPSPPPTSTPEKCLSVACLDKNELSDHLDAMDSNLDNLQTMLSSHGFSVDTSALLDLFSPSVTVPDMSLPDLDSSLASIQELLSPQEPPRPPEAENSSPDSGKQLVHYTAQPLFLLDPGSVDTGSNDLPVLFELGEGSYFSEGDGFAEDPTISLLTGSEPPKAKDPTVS
# Method in brief: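 HepG2 cells transfected with cis-promoter reporter units sensing endogenous transcription factor activity; reporter mRNA quantified 24 h post-dose by RT-PCR and capillary electrophoresis of 6-FAM-labelled products. Bidirectional fitting against DMSO.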
# [7] = ATG_MRE_CIS: Attagene CIS-FACTORIAL HepG2 Assay for human Metal Responsive Element (MRE) (AID 2282954); settings: HepG2 MRE cis-reporter transcription, Attagene multiplex; actives raise or lower the signal
# Method in brief: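 Step one: transfect HepG2 with cis-regulated reporter units. Step two: dose 24 h. Step three: isolate RNA, RT-PCR, 6-FAM label, HpaI digest, capillary electrophoresis. Fit bidirectionally to DMSO.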
# [8] = ATG_PBREM_CIS: Attagene CIS-FACTORIAL HepG2 Assay for human Phenobarbital-responsive Enhancer Module (PBREM) (AID 2282955); settings: HepG2 PBREM cis-reporter, Attagene multiplexed transcription; actives raise or lower the signal
# Method in brief: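 Readout: reporter mRNA, fluorescent RT-PCR fragments separated by capillary electrophoresis. System: HepG2 transiently transfected with cis-regulated reporter units. Exposure: 24 h. Analysis: bidirectional, DMSO baseline.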
# [9] = ATG_GRE_CIS: Attagene CIS-FACTORIAL HepG2 Assay for human Glucocorticoid Response Elements (GRE) (AID 2282947); settings: HepG2 GRE cis-reporter, Attagene multiplex mRNA; actives raise or lower the signal
# Method in brief: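 Following 24 h chemical exposure of transiently transfected HepG2 cells, total RNA was reverse-transcribed and reporter cDNA amplified, fluorescently labelled and sized by capillary electrophoresis. Signal gain or loss was fitted relative to DMSO vehicle.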
SMILES,outcome [1],outcome [2],outcome [3],outcome [4],outcome [5],outcome [6],outcome [7],outcome [8],outcome [9],AC50 [6],AC50 [7],AC50 [4],AC50 [8]
OC[C@H]1O[C@@H](Oc2ccc(O)cc2)[C@H](O)[C@@H](O)[C@@H]1O,inactive,inactive,inactive,inactive,inactive,inactive,inactive,,,,,,
CCCC(=O)C(CC)Sc1ccoc1C (centres undefined),inactive,,inactive,inactive,inactive,inactive,inactive,inactive,,,,,
CC(C)CCCCCCc1ccc(OCCOCCO)cc1,inactive,,inactive,inactive,inactive,inactive,inactive,inactive,,,,,
O=C(Nc1ccc2c(O)c(N=Nc3ccc(N=Nc4ccc(S(=O)(=O)O)cc4)cc3)c(S(=O)(=O)O)cc2c1)c1ccccc1,inactive,inactive,,inactive,inactive,inactive,inactive,inactive,,,,,
CC(=O)C(C)O (centres undefined),inactive,inactive,inactive,inactive,inactive,inactive,inactive,inactive,,,,,
CCOc1ccccc1O,inactive,inactive,inactive,inactive,inactive,inactive,,inactive,,,,,
CCCCCCOC(=O)C(C)C,inactive,inactive,inactive,inactive,inactive,inactive,inactive,,,,,,
CCC(=O)OCCOc1ccccc1,inactive,inactive,inactive,,inactive,inactive,,,,,,,
O=C(O)c1cccnc1C(=O)O,inactive,inactive,inactive,,inactive,inactive,inactive,,,,,,
CS(=O)(=O)OCCCCOS(C)(=O)=O,inactive,inactive,inactive,inactive,inactive,inactive,inactive,,,,,,
CN(C)c1ccncc1,inactive,inactive,inactive,,inactive,inactive,inactive,inactive,,,,,
Brc1ccc(Br)c(Br)c1,inactive,,inactive,inactive,inactive,inactive,inactive,,,,,,
OCc1ccc(Cl)cc1Cl,inactive,inactive,inactive,inactive,inactive,inactive,,inactive,,,,,
COC(=O)C=C(C)CCC=C(C)C,inactive,inactive,inactive,inactive,inactive,inactive,inactive,,,,,,
CCCCCCCCCCCC(=O)OCC(O)CO (centres undefined),inactive,inactive,inactive,inactive,inactive,inactive,inactive,inactive,,,,,
OCC(O)c1ccccc1 (centres undefined),inactive,inactive,inactive,inactive,inactive,inactive,inactive,,,,,,
COc1ccccc1N=Nc1c(S(=O)(=O)O)cc2cc(S(=O)(=O)O)cc(NC(C)=O)c2c1O,inactive,,,inactive,inactive,inactive,inactive,inactive,inactive,,,,
N#Cc1ccc(CC(=O)c2cccc(C(F)(F)F)c2)cc1,inactive,,,,inactive,,,inactive,inactive,150 µM (active),100 µM (active),,

SMILES,outcome [1],outcome [2],outcome [3],outcome [4],outcome [5],outcome [6],outcome [7],outcome [8],outcome [9],AC50 [6],AC50 [7],AC50 [4],AC50 [8]
Nc1c(S(=O)(=O)O)cc(Br)c2c1C(=O)c1ccccc1C2=O,inactive,inactive,inactive,inactive,inactive,inactive,,,,,58 µM (active),,
CCOC(=O)C(C#N)=C(c1ccccc1)c1ccccc1,inactive,inactive,,,inactive,,,,,149 µM (active),86.9 µM (active),19.8 µM (active),2.07 µM (active)
CCCC(O)C(O)CO (centres undefined),inactive,,,inactive,inactive,inactive,inactive,inactive,inactive,,,,
CC1(C)O[C@@H]2[C@@H](CO[C@@]3(COS(N)(=O)=O)OC(C)(C)O[C@@H]23)O1,inactive,inactive,inactive,,inactive,inactive,inactive,inactive,,,,,
Cc1ncc([N+](=O)[O-])n1CCO,inactive,,inactive,,inactive,inactive,,inactive,,,,,
CCOC(=O)COC(=O)c1cc(Oc2ccc(C(F)(F)F)cc2Cl)ccc1[N+](=O)[O-],inactive,inactive,inactive,inactive,inactive,inactive,inactive,inactive,,,,,
CC/C=C\CCOC(=O)CC,inactive,inactive,inactive,inactive,inactive,inactive,inactive,,,,,,
C[C@@H]1CCN(C(=O)[C@H](CCCN=C(N)N)NS(=O)(=O)c2cccc3c2NC[C@H](C)C3)[C@@H](C(=O)O)C1,inactive,inactive,inactive,,inactive,inactive,inactive,inactive,,,,,
CCCCC1(COC(=O)CCC(=O)O)C(=O)N(c2ccccc2)N(c2ccccc2)C1=O,inactive,inactive,inactive,,inactive,inactive,inactive,,,,,,
CC(C)(CO)[C@@H](O)C(=O)NCCC(=O)O,inactive,inactive,inactive,,inactive,inactive,inactive,inactive,,,,,
CCCCCC(=O)CC,inactive,inactive,inactive,inactive,inactive,inactive,inactive,inactive,,,,,
O=[N+]([O-])c1cccc(Cl)c1,inactive,inactive,inactive,,inactive,inactive,inactive,,,,,,
CN(c1nccc(=O)[nH]1)C1CCN(c2nc3ccccc3n2Cc2ccc(F)cc2)CC1,inactive,inactive,inactive,inactive,inactive,inactive,,inactive,,,26.7 µM (active),,
C1=CC2C3C=CC(C3)C2C1 (centres undefined),inactive,,,inactive,inactive,inactive,inactive,inactive,inactive,,,,
O=CN1CCOCC1,inactive,inactive,inactive,,inactive,inactive,,,,,,,
Nc1c(Cl)cc(Cl)cc1[N+](=O)[O-],inactive,inactive,,inactive,inactive,,inactive,inactive,,,,,
Cc1[nH]c(=O)c(C#N)cc1-c1ccncc1,inactive,inactive,,,inactive,inactive,inactive,inactive,,,,,
OCCc1ccccc1,inactive,inactive,inactive,inactive,inactive,inactive,inactive,,,,,,
